We go through eight compounds from PubChem BioAssay (NCATS).

Molecules are shown by their SMILES. Values joined by “and” are separate entries in the source; they are usually repeats but may differ in a detail not shown here. Identical values can stand only once. Unmarked numbers belong to inactive results. Records with an inconclusive call do not appear. Active and inactive are the calls of the source. Unless noted, calls follow the shape of the dose curve; as a rule, active = well fitted curve in either direction with a large enough effect (not every such curve was filed as active); inconclusive = small, poorly fitted or top-dose-only effect, or another doubt; inactive = flat fitted curve, though single readings scatter.

In assay [1] the target is Cytochrome P450 1A2 (Homo sapiens) (UniProt P05177). Briefly: p450-cyp1a2 (AID 410; calls by dose curve; also: potency is read from the fitted curve at half-maximal effect;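 as to activity change, negative = inhibition: -100% = full effect of reference inhibitor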). The procedure, abridged: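 20nM CYP1A2 with 100uM Luciferin-ME (at Km) in 100mM KPO4; compound preincubated 10 min, NADPH regeneration added, 60 min at room temperature. Luciferin quantified by luminescence after detection reagent; normalized to 57 uM furafylline.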
Chain of Cytochrome P450 1A2 (Homo sapiens) (P05177 whole entry, looked up): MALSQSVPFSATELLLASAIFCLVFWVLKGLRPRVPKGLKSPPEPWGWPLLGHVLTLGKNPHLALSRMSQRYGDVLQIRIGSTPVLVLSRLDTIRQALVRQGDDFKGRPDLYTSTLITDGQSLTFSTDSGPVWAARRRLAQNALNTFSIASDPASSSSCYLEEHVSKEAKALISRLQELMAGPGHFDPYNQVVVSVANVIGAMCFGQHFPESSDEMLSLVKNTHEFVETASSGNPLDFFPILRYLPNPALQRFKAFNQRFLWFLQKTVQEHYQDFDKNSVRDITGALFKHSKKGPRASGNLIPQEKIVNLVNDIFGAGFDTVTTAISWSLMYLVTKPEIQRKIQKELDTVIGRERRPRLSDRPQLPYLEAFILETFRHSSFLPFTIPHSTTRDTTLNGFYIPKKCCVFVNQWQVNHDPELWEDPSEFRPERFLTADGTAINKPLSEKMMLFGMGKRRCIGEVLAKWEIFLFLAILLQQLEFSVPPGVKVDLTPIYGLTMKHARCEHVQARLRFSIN
Assay [2] can be described thus: NFAT Signaling Pathway (AID 444).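 Also: carbachol stimulus at about its EC50 of 1 µM final; % is scaled to controls: 0 for no effect and ±100 for the full control effect.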 The following applies: Jurkat NFAT-bla M1, carbachol, beta-lactamase ratio, 5 h. The procedure, abridged: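 Jurkat cells carrying an NFAT-driven β-lactamase reporter and co-transfected muscarinic M1 receptor were treated with compound plus carbachol (1 uM final, an EC50 level) for 5 h at 37 °C. CCF4 loading followed for 1 h at RT; 460/530 nm ratio gave %activity.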

The nature of assay [3]: Stat Signaling Pathway (AID 446).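 Also: ME-180 cervical cancer cells given 40 pM IL-6 alongside compound; SIE-controlled beta-lactamase reporter measured as 460/530 nm FRET emission ratio; % is scaled to controls: 0 for no effect and ±100 for the full control effect.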 The procedure, abridged:
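Reporter line: ME-180 cervical carcinoma, SIE-beta-lactamase. Treatment: compound with 40 pM IL-6, 5 hrs, 37 C, in low-serum OPTI-MEM with 10 mM HEPES pH 7.3. Detection: 460/530 nm fluorescence.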

The target of assay [4] is Glucocorticoid receptor (Homo sapiens) (UniProt P04150). The experiment in a line: GR-GFP Redistribution (AID 450;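 active = compounds whose dose series gives a full or clear partial fitted curve of increased nuclear translocation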; also: potency is read from the fitted curve at half-maximal effect). The following applies: U2OS GR-GFP nuclear translocation, laser cytometry, 2 h.
Chain of Glucocorticoid receptor (Homo sapiens) (P04150 whole entry, looked up, the tested form may be a part): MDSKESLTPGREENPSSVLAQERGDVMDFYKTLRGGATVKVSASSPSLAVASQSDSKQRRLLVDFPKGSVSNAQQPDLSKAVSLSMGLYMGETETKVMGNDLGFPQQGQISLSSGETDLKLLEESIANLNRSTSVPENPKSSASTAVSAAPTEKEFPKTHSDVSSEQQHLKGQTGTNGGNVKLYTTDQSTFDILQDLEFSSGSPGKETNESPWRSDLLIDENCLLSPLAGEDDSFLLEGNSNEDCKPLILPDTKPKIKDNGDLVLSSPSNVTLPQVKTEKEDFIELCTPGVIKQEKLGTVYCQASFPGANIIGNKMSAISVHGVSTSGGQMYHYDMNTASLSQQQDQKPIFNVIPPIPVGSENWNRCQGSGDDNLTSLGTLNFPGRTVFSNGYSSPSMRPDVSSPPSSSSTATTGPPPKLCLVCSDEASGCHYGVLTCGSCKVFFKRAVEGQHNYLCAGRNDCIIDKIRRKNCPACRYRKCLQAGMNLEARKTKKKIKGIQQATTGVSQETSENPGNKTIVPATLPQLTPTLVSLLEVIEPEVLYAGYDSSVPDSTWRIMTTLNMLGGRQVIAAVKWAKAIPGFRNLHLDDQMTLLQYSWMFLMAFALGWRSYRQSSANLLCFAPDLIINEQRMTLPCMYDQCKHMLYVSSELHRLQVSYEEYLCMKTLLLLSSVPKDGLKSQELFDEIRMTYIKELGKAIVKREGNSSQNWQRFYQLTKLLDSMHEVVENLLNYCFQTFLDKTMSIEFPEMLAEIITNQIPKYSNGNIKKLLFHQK
Assay [5] shares this target. Briefly: GR-EFC Redistribution (AID 451; calls by dose curve; also: potency is read from the fitted curve at half-maximal effect). The settings on record: CHO-K1 GR-EFC translocation, beta-gal luminescence, 2 h. The procedure, abridged: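 CHO-K1 cells stably expressing nuclear-localized β-gal enzyme acceptor and GR fused C-terminally to the enzyme donor fragment; ligand-driven nuclear translocation restores β-gal by complementation. Compounds titrated up to 46 uM final, 2 h at 37 °C; luminescence read.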

Assay [6] has as its target Mitogen-activated protein kinase 10 (Mus musculus) (UniProt Q61831). The experiment in a line: JNK3 AlphaScreen Assay (AID 530).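 Also: kinase came from lysate of stimulated human HepG2 cells; signal reports phosphorylation of biotinylated GST-cJun 1-79 at Ser73 with 10 µM ATP; % is scaled to controls: 0 for no effect and ±100 for the full control effect.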 An outline of the steps: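 Inhibitors reduce antibody binding to phosphorylated biotin-cJun, lowering AlphaScreen luminescence. Lysates from HepG2 cells pre-activated by IL-1beta plus TNF-alpha supplied JNK3; compounds were titrated.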
A short description of assay [7]: Cell Viability - BJ (AID 421; calls by dose curve;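 also: potency is read from the fitted curve at half-maximal effect; cells exposed to compound for 40 hours at 37 °C before readout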). The following applies: BJ fibroblast viability, qHTS. The procedure, abridged: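 Cytotoxicity as drop in intracellular ATP (CellTiter-Glo, 20 min RT) after 40 hr compound exposure of BJ fibroblasts at 37 °C. Titrations scaled between DMSO and 100 uM tamoxifen, Hill-fitted for AC50.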
Background: In qHTS, concentration-response curves come from the screen itself.

Assay [8] is described as follows: Cell Viability - Jurkat (AID 426;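 active = dose-dependent loss of cell ATP signal giving a full or clear fitted curve, ranked by lower potency value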; also: potency is read from the fitted curve at half-maximal effect). The following applies: qHTS. The procedure, abridged: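 Jurkat (Clone E6-1) cells, 5000/well in complete medium, exposed to compounds for 40 hr at 37C; intracellular ATP measured by CellTiter-Glo luminescence after 20 min at room temperature. AC50 from Hill fits.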
Assay [9] in a line: Cell Viability - Hek293 (AID 427;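 active = compounds whose dose-response curve shows a full or clear partial loss of cell viability, called from curve shape rather than a numeric limit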;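 also: potency is read from the fitted curve at half-maximal effect; cells exposed to compound for 40 hours at 37 °C before reading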). The settings on record: qHTS. The procedure, abridged:
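Luminescent ATP content (CellTiter-Glo, 20 min at room temperature) was measured after a 40 hr, 37 °C compound exposure of HEK293 cells. AC50 values came from Hill-equation fits of qHTS concentration-response data normalized to DMSO and 100 uM tamoxifen.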

Assay [10] in a line: Cell Viability - HepG2 (AID 433; calls by dose curve;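 also: potency is read from the fitted curve at half-maximal effect; potency for ATP loss meaning cytotoxicity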). The following applies: qHTS. The procedure, abridged:
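ATP luminescence (CellTiter-Glo) after 40 h compound exposure, 37 °C, HepG2, 1500 cells/well, complete medium. Normalized: DMSO = basal, 100 uM tamoxifen = 100% inhibition. AC50 via standard Hill equation.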

Assay [11] is described as follows: Cell Viability - MRC5 (AID 434; calls by dose curve;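 also: potency is read from the fitted curve at half-maximal effect; potency reflects cytotoxicity seen as loss of intracellular ATP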). The settings on record: MRC5 lung fibroblast viability, qHTS. The procedure, abridged: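 MRC5 normal human lung fibroblasts (1500/well) were treated with compounds for 40 hr at 37 °C in complete medium, and viable cells were measured as intracellular ATP by CellTiter-Glo luminescence. AC50 came from Hill fits, normalized to DMSO and 100 uM tamoxifen.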

Assay [12] in a line: Cell Viability - SK-N-SH (AID 435; calls by dose curve; also: potency is read from the fitted curve at half-maximal effect). The following applies: SK-N-SH neuroblastoma cell viability qHTS. The procedure, abridged:
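CellTiter-Glo ATP luminescence, 20 min RT read; cells pre-plated 5 hr, compound 40 hr at 37 °C, 1500 cells/well, complete medium. Normalized DMSO = 0, 100 uM tamoxifen = 100% inhibition; Hill-fit AC50.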

Assay [13] in a line: Cell Viability - N2a (AID 540; active = well fitted curve in the direction sought with a large enough effect; an effect the other way counts as inactive or inconclusive;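 also: plate controls were DMSO alone for no effect and tamoxifen control for full effect; nearly all actives have a fitted effect of over 45% in size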). The procedure, abridged:
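Mouse neuroblastoma N2a cells, 1500/well, exposed to compounds 40 h at 37 °C in complete medium. Viability measured as cellular ATP by CellTiter-Glo luminescence; AC50 from Hill fits of concentration-response.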

Assay [14] in a line: Cell Viability - NIH 3T3 (AID 541; active = well fitted curve in the direction sought with a large enough effect; an effect the other way counts as inactive or inconclusive;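 also: plate controls were DMSO alone for no effect and tamoxifen positive control for full effect; nearly all actives have a fitted effect of over 25% in size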). The settings on record: NIH 3T3 cell viability, qHTS; activity change, negative = cytotoxicity: at 92.2 µM (top of the series). An outline of the steps:
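Mouse NIH 3T3 fibroblasts, 1000 cells/well, rested 5 hr at 37 °C, then exposed to compound for 40 hr at 37 °C in complete medium. Viability read as intracellular ATP by CellTiter-Glo luminescence; AC50 from Hill-equation fits of concentration-response data.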

A short description of assay [15]: Cell Viability - HUV-EC-C (AID 542; active = well fitted curve in the direction sought with a large enough effect; an effect the other way counts as inactive or inconclusive; also: % is scaled to controls: 0 for no effect and ±100 for the full control effect; nearly all actives have a fitted effect of over 35% in size). An outline of the steps: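 HUV-EC-C human vascular endothelial cells, 1000/well, exposed to compound for 40 hr at 37 °C in complete medium. Intracellular ATP was read by CellTiter-Glo luminescence. AC50 came from Hill-equation fits of concentration-response data.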
The nature of assay [16]: Cell Viability - H-4-II-E (AID 543; active = well fitted curve in the direction sought with a large enough effect; an effect the other way counts as inactive or inconclusive; also: % is scaled to controls: 0 for no effect and ±100 for the full control effect; nearly all actives have a fitted effect of over 35% in size). An outline of the steps:
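Rat hepatoma H-4-II-E cells, 1500 per well, treated 40 h at 37 °C in complete medium. Cellular ATP read by CellTiter-Glo luminescence; AC50 from Hill fits of concentration-response.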

Assay [17] in a line: Cell Viability - SH-SY5Y (AID 544; active = well fitted curve in the direction sought with a large enough effect; an effect the other way counts as inactive or inconclusive;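 also: 0% = DMSO alone and -100% = 100 µM tamoxifen; nearly all actives have a fitted effect of over 55% in size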). An outline of the steps:
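SH-SY5Y human neuroblastoma cells (1500/well) incubated 5 h, then compound-treated 40 h at 37 °C in complete medium. Viability read as intracellular ATP by CellTiter-Glo luminescence after 20 min; AC50 from Hill-equation fits of qHTS concentration-response.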

Assay [18] in a line: Cell Viability - Renal Proximal Tubule (AID 545; active = well fitted curve in the direction sought with a large enough effect; an effect the other way counts as inactive or inconclusive;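 also: 0% = DMSO only and -100% = 100 µM tamoxifen; nearly all actives have a fitted effect of over 40% in size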). The following applies: renal proximal tubule cells viability, primary cells of rat origin; activity change, negative = cytotoxicity: at 91.7 µM (top of the series). An outline of the steps:
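Rat kidney proximal tubule cells, freshly isolated; 1000 cells/well, 5 hr settle, compound 40 hr 37 °C. CellTiter-Glo 20 min RT, luminescence read. AC50 by standard Hill fit.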

Assay [19] can be described thus: AP1 Signaling Pathway (AID 357).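 Also: ME-180 reporter cells stimulated with EGF at its EC50 level; % is scaled to controls: 0 for no effect and ±100 for the full control effect.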 The following applies: ME-180 (cervical carcinoma) AP-1-bla reporter, EGF-induced, beta-lactamase ratio, 5 h. An outline of the steps: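 Modulation of EGF-driven AP-1 transcription was assessed with a beta-lactamase reporter in ME-180 cells. Compound and EC50 EGF were co-incubated 5 hours at 37 °C before 2.5-hour CCF4 loading at room temperature and dual-emission reading.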

In the case of `CN1CCN(C2=Nc3ccccc3Oc3ccc(Cl)cc32)CC1`, the Potency in assay [1] was 3.16 µM (active); in [4], > 46 µM and > 20.6 µM; in assay [5], > 46 µM and > 20.6 µM. Also, in assay [2] (at 17.2 µM (top of the series)), the activity change, negative = inhibition is -75.6% (active). Moreover, the compound was classed as inactive in [3]. Moreover, in assay [6], the Potency entry is “inactive”.

For the compound `N[C@@H](COP(=O)(O)O)C(=O)O`, the Potency in assay [5] was greater than 46 µM. Also, the Potency entry in assay [6] is “inactive”.

Consider `COc1ccc(CN(CCN(C)C)c2ccccn2)cc1`, for which the Potency entry in assay [1], in assay [6], in assay [15], in [16] and in [17] was “inactive” in each case. The Potency in assay [7], in [8], in assay [9], in [10], in assay [11] and in assay [12] was greater than 92 µM throughout. The Potency in assay [4] is > 46 µM and > 20.6 µM; in [5], > 46 µM and > 20.6 µM. For the same compound, the activity change, negative = inhibition in assay [2] (at 17.2 µM (top of the series)) is -25.9% and -22.5%; in assay [2] (at 38 µM (top of the series)) it was -21.9%. Besides, the call in assay [3] and in assay [13] was inactive. In addition, the activity change, negative = cytotoxicity in [14] is -13.1%; in [18], 7.61%.

Consider `CCOC(=O)c1cnc2c(cnn2CC)c1NN=C(C)C`, for which the Potency in assay [1] is 501 nM (active) and 126 nM (active). Also, the activity change, negative = inhibition in [2] (at 38 µM (top of the series)) is 6.94%. Further, in assay [3], the outcome was inactive.

`CCc1cccc(N(C)C(N)=Nc2cccc3ccccc23)c1`: in assay [2] (at 38 µM (top of the series)), the activity change, negative = inhibition is -9.54%. In addition, the Potency in assay [4] and in assay [5] was greater than 46 µM each time. Moreover, in assay [6], the Potency entry is “inactive”.

`CCNC(=O)N1CCN(CCCC(c2ccc(F)cc2)c2ccc(F)cc2)CC1`: the activity change, negative = inhibition in [19] (at 38 µM (top of the series)) was 1.34%. The outcome in assay [3] was inactive. For the same compound, the Potency in assay [4] and in assay [5] was greater than 46 µM each time. Moreover, in assay [6], the Potency result is “inactive”.

For the compound `CCCCOCCOCCOCc1cc2c(cc1CCC)OCO2`, the Potency in assay [7], in [8], in [9], in assay [10], in [11] and in [12] was greater than 92 µM each time. In addition, in assay [13], the result was inactive. Also, the Potency entry in assay [15], in assay [16] and in assay [17] was “inactive” each time. Also, in assay [18], the activity change, negative = cytotoxicity was -1.35%.

Turning to `C(=C\c1ccccc1)/CN1CCN(C(c2ccccc2)c2ccccc2)CC1`, the activity change, negative = inhibition in [19] (at 17.2 µM (top of the series)) is -4.86%. The compound was called inactive in assay [3].
